{"source": "paper PMC4336329", "about": "(PLoS ONE, 2015)", "note": "Screen size: about 310,000 compounds; about 14,000 (4.5%) showed an effect of 50% or more. The effect is printed as a negative number. This excerpt belongs to a sample that is enriched for strong results.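 Further: peak tail current of the secondary pulse compared with the same well before compound.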", "data": [{"target": "human ether-à-go-go-related gene (hERG) potassium channel (human, UniProt Q12809)", "sequence (Q12809 whole entry, looked up)": "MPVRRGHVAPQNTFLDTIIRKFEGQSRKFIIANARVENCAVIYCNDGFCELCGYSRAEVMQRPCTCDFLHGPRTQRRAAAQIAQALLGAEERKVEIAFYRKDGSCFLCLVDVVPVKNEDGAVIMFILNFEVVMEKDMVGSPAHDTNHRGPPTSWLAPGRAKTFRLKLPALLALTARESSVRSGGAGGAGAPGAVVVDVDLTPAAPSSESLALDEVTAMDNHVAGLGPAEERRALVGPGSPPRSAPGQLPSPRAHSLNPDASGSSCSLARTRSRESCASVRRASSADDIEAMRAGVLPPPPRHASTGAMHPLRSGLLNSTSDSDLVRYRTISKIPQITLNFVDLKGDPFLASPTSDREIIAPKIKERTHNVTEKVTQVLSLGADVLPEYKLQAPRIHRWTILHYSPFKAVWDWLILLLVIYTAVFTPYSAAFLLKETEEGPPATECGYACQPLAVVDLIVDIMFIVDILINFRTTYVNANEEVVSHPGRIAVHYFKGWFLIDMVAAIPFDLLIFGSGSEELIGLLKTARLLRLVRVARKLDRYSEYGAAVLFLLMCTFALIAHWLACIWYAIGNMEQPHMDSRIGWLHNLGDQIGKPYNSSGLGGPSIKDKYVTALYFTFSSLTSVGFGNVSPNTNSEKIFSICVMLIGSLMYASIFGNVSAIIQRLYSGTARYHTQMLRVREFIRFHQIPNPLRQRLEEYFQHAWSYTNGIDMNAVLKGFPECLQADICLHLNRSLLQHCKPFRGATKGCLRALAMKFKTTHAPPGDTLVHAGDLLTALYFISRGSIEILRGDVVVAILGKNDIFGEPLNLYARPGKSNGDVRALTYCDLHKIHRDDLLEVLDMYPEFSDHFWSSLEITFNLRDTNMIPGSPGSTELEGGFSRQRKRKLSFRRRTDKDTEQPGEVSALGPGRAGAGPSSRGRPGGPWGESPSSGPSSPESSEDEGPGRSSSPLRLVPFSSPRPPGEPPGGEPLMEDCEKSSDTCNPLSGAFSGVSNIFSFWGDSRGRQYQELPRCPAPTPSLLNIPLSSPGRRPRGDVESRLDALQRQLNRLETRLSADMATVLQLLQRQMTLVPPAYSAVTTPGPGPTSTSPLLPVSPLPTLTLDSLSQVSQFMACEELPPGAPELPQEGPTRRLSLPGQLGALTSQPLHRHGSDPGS", "test": "primary screen, population patch clamp on CHO cells stably expressing hERG; higher = less effect of the substance", "units": {"hERG current change (%, negative = inhibition) at 10uM": "%"}, "values": [{"smiles": "Cn1ccnc1SCC(=O)N(C1CCCCC1)C1CCCCC1", "hERG current change (%, negative = inhibition) at 10uM": 3.29}, {"smiles": "COc1ccc(Cn2nnnc2C(c2cc3cc(C)ccc3[nH]c2=O)N2CCOCC2)cc1", "note": "(stereo not drawn)", "hERG current change (%, negative = inhibition) at 10uM": -50.2}, {"smiles": "O=S(=O)(NC1CCCCC1)c1cccc(-c2nnc(-c3ccccc3)o2)c1", "hERG current change (%, negative = inhibition) at 10uM": -36.4}, {"smiles": "O=S(N1CCCCC1)C12CC3CC(CC(C3)C1)C2", "note": "(stereo not drawn)", "hERG current change (%, negative = inhibition) at 10uM": -6.95}, {"smiles": "COc1ccc(N2CCN(Cc3nnc(-c4ccccc4)o3)CC2)cc1", "hERG current change (%, negative = inhibition) at 10uM": -0.362}, {"smiles": "O=C(CCCC(=O)N(CC(=O)NC1CCCC1)c1ccc(F)c(Cl)c1)Nc1ccccn1", "hERG current change (%, negative = inhibition) at 10uM": -9.24}, {"smiles": "COc1ccc(C(=O)C2CCCN(CCO)C2)c(C)c1", "note": "(stereo not drawn)", "hERG current change (%, negative = inhibition) at 10uM": 4.23}, {"smiles": "CC(=O)n1cc([C@H]2C=C(C(=O)NCc3ccccc3)O[C@@H](OCCCCO)C2)c2ccccc21", "hERG current change (%, negative = inhibition) at 10uM": -62}, {"smiles": "O=C(Cn1nnc(-c2ccccc2)n1)c1ccccc1", "hERG current change (%, negative = inhibition) at 10uM": 7.22}, {"smiles": "Cc1c(/C=N/NC(N)=O)c2ccccn2c1C(=O)c1ccncc1.Cl", "hERG current change (%, negative = inhibition) at 10uM": -54.9}, {"smiles": "CCCCC(=O)NC(=S)Nc1cc(C(=O)O)ccc1Cl", "hERG current change (%, negative = inhibition) at 10uM": 11.2}, {"smiles": "COc1cccc(CN(C)C(=O)c2cc(S(=O)(=O)NC3CCCCC3)ccc2C)c1OC", "hERG current change (%, negative = inhibition) at 10uM": -4.41}, {"smiles": "Cc1ccc(NC(=O)C/C(N)=N/OC(=O)Nc2ccc(C)c(Cl)c2)cc1", "hERG current change (%, negative = inhibition) at 10uM": 4.56}, {"smiles": "COc1cc(CC(=O)Nc2nc(C)cs2)cc(OC)c1OC", "hERG current change (%, negative = inhibition) at 10uM": 5.84}, {"smiles": "Cc1ccc2cc(CN(CCN(C)C)C(=S)Nc3ccccc3)c(=O)[nH]c2c1C", "hERG current change (%, negative = inhibition) at 10uM": -49.9}, {"smiles": "Cc1cc(C)n(CCc2nc(-c3cccs3)cs2)n1", "hERG current change (%, negative = inhibition) at 10uM": 3.48}, {"smiles": "CCN(CC)S(=O)(=O)c1cccc(-c2nnc(SCC(=O)c3ccc(Cl)s3)n2C)c1", "hERG current change (%, negative = inhibition) at 10uM": -52.7}, {"smiles": "COCCNc1c(-c2ccc(OC)cc2)nc2ccc(Cl)cn12", "hERG current change (%, negative = inhibition) at 10uM": -39.5}, {"smiles": "Cc1cc(C(C)(C)C)oc1C(=O)O", "hERG current change (%, negative = inhibition) at 10uM": 27.6}, {"smiles": "Cc1ccc(OCCNCc2ccccc2)c(C)c1.O=C(O)C(=O)O", "hERG current change (%, negative = inhibition) at 10uM": -6.1}, {"smiles": "CCc1ccccc1NC(=O)CN1CCN(C(=O)C2CCN(C(=O)/C=C/c3ccccc3)CC2)CC1", "hERG current change (%, negative = inhibition) at 10uM": -72.9}, {"smiles": "CCC(Sc1nc2cc(OC)c(OC)cc2c(=O)n1Cc1ccco1)C(=O)NCCOC", "note": "(stereo not drawn)", "hERG current change (%, negative = inhibition) at 10uM": -28.2}, {"smiles": "CC(C(=O)Nc1ccc(OCc2ccccc2)cc1)N1CCCC1", "note": "(stereo not drawn)", "hERG current change (%, negative = inhibition) at 10uM": -21.6}, {"smiles": "CC(C)C[C@H]1CN=C(Nc2ccccc2)N1CCc1ccc(F)cc1", "hERG current change (%, negative = inhibition) at 10uM": -62.4}, {"smiles": "CC(=O)N1CCC(C(=O)NCCOc2ccc(C)cc2)CC1", "hERG current change (%, negative = inhibition) at 10uM": 7.67}, {"smiles": "CCN(C(=O)Cc1c(C(=O)O)n(C)c2ccccc12)c1cc(OC)ccc1OC", "hERG current change (%, negative = inhibition) at 10uM": 11.9}, {"smiles": "COc1ccc(NC(=O)c2cc([N+](=O)[O-])ccc2NC(=O)CNCc2ccccn2)c(OC)c1", "hERG current change (%, negative = inhibition) at 10uM": 7.29}, {"smiles": "O=C(Nc1cccc(S(=O)(=O)Nc2ccc(Cl)cc2)c1)c1ccc(Cl)nc1", "hERG current change (%, negative = inhibition) at 10uM": 19.8}, {"smiles": "COC(=O)c1cc(C#N)c(=O)[nH]c1C", "hERG current change (%, negative = inhibition) at 10uM": 20.3}, {"smiles": "CCC1CCCCN1CCCNC(=O)CNC(=O)c1nn(-c2ccc(OC)c(Cl)c2)c(=O)c2ccccc12", "note": "(stereo not drawn)", "hERG current change (%, negative = inhibition) at 10uM": -39.4}, {"smiles": "CC(C)c1cccc(OCCN2CCCC2)c1", "hERG current change (%, negative = inhibition) at 10uM": 5.18}, {"smiles": "CC(C)c1ccccc1NS(=O)(=O)c1cccs1", "hERG current change (%, negative = inhibition) at 10uM": 17.8}, {"smiles": "COCCCNC(=O)[C@H](CSCc1ccccc1)N1Cc2ccccc2C1=O", "hERG current change (%, negative = inhibition) at 10uM": -14.5}, {"smiles": "CCN1CC2C3CCC(C)(O3)C2C1", "note": "(stereo not drawn)", "hERG current change (%, negative = inhibition) at 10uM": -73.1}, {"smiles": "Cc1ccc2cc3cc(C(=O)NCCCN4CC(C)CC(C)C4)oc3nc2c1", "note": "(stereo not drawn)", "hERG current change (%, negative = inhibition) at 10uM": -62.9}, {"smiles": "O=C(COc1ccccc1Cl)N1CCN(c2ccc([N+](=O)[O-])c(N3CCOCC3)c2)CC1", "hERG current change (%, negative = inhibition) at 10uM": -25.7}, {"smiles": "Cc1ccc(-c2nc(CSCC(=O)N3CCN(c4ccccn4)CC3)c(C)o2)cc1", "hERG current change (%, negative = inhibition) at 10uM": -25}, {"smiles": "NC(=O)Cc1ccc(C(=O)c2ccccc2)s1", "hERG current change (%, negative = inhibition) at 10uM": 7.3}, {"smiles": "O=C(COC(=O)c1ccc(O)cc1)NCC1COc2ccccc2O1", "note": "(stereo not drawn)", "hERG current change (%, negative = inhibition) at 10uM": -3.35}, {"smiles": "C=CCc1cccc(/C=N/NC(=O)CNc2ccccc2)c1O", "hERG current change (%, negative = inhibition) at 10uM": -2.16}, {"smiles": "CCN1CCCC1CNC(=O)c1cn(CC)c2ccc(S(=O)(=O)N3CCCCCC3)cc2c1=O", "note": "(stereo not drawn)", "hERG current change (%, negative = inhibition) at 10uM": -66.5}, {"smiles": "CCOC(=O)c1c(NC(=O)C(NCCN(C)C)c2ccccc2)sc2c1CCCC2", "note": "(stereo not drawn)", "hERG current change (%, negative = inhibition) at 10uM": -73.2}, {"smiles": "COc1ccc(NC(=O)c2sc3ncn(CC(=O)N4CCN(c5ccccn5)CC4)c(=O)c3c2C)c(OC)c1", "hERG current change (%, negative = inhibition) at 10uM": 19.5}, {"smiles": "Cc1ccc[n+](CC(=O)c2ccccc2)c1.[Br-]", "hERG current change (%, negative = inhibition) at 10uM": 13.7}, {"smiles": "CC(C)CCOP(=O)(c1ccc(N(C)C)cc1)C(O)c1ccc(Cl)cc1Cl", "note": "(stereo not drawn)", "hERG current change (%, negative = inhibition) at 10uM": 0.259}, {"smiles": "CSc1nnc(C)c(/C=C/NOCc2cccc(F)c2)n1", "hERG current change (%, negative = inhibition) at 10uM": 4.03}, {"smiles": "CN(C)CC(=O)c1c(N)n(Cc2ccccc2)c(=O)n(C)c1=O", "hERG current change (%, negative = inhibition) at 10uM": -7.58}, {"smiles": "O=C(c1cccs1)N1CCC(c2nc3ccccc3s2)CC1", "hERG current change (%, negative = inhibition) at 10uM": -57.2}]}]}
